Measurements as given in PubChem BioAssay (NCI).
The panel holds about 83,000 compounds, 20% with a hit somewhere; the sample as a whole holds those more often.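 Method: cells in 96-well plates; compound added at one concentration; 48 h incubation; percent growth measured; values under 10 scored active.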 Unmarked numbers belong to inactive results. Active and inactive are the calls of the source.

Key:
Assay in all cases: NCI-60 one-dose screen, 48 h (100 = growth as untreated, 0 = no growth, -100 = all killed)
Conditions in all cases: 10 µM unless noted
NCI-H23 lung = test system: NCI-H23 lung
NCI-H226 lung = test system: NCI-H226 lung
NCI-H322M lung = test system: NCI-H322M lung
HOP-62 NSCLC = test system: HOP-62 NSCLC
NCI-H460 lung = test system: NCI-H460 lung
HOP-92 NSCLC = test system: HOP-92 NSCLC
NCI-H522 lung = test system: NCI-H522 lung
A549/ATCC NSCLC = test system: A549/ATCC NSCLC
786-0 renal = test system: 786-0 renal
COLO 205 colon = test system: COLO 205 colon

SMILES | growth (NCI-H23 lung) | growth (NCI-H226 lung) | growth (NCI-H322M lung) | growth (HOP-62 NSCLC) | growth (NCI-H460 lung) | growth (HOP-92 NSCLC) | growth (NCI-H522 lung) | growth (A549/ATCC NSCLC) | growth (786-0 renal) | growth (COLO 205 colon)
CN1CCN(Cc2ccc(NC(=O)c3cncc(C#Cc4cnc5ccc(N6CCOCC6)nn45)c3)cc2C(F)(F)F)CC1 | -65.9% (active) | -62.3% (active) | -11.3% (active) | -79.7% (active) | -80.6% (active) | -25.6% (active) | -79.2% (active) | -84.9% (active) | -80.7% (active) | -87.3% (active)
CN(C)S(=O)(=O)c1ccc(-c2nc(C(Cl)Cl)nc3cc(-c4ccc(F)cc4)nn23)cc1 | -3.27% (active) | 45.4% | 31% | 9.75% (active) | 1.94% (active) | 14.6% | -16.5% (active) | 7.5% (active) | 72.6% | 2.25% (active)
O=c1nc(Nc2ccc([N+](=O)[O-])cc2O)sc2ccccc12 | 40.4% | 57.2% | 51.4% | 47% | 22.1% | -0.0775% (active) | 14.2% | 41.7% | 37.7% | 96.5%
O=S(=O)(Oc1ccc(-c2cn3ccsc3n2)cc1)c1cccc(C(F)(F)F)c1 | 109% | 90.2% | 103% | 110% | 104% | 106% | 94.6% | 98.9% | 102% | 113%
CCNCCOc1ccc(/C(=C(/CC)c2ccc(Cl)cc2)c2ccc(OCCCN(C)C)cc2)cc1 | -87.3% (active) | -66.4% (active) | -95.4% (active) | -80.1% (active) | -74.2% (active) | -74.6% (active) | -76.7% (active) | -60.9% (active) | -86% (active) | -82.3% (active)
C#CCN(C)CCCOc1ccc(NCc2ccc(/C=C/C(=O)NO)cc2)cc1Cl | -24% (active) | -11.7% (active) | 9.85% (active) | 3.99% (active) | 4.27% (active) | -27.6% (active) | 2.32% (active) | -3.43% (active) | -2.14% (active) | -24.4% (active)
